In PubChem BioAssay AID652162 (Broad Institute, 2013):
About 840 (0.24%) of roughly 350,000 compounds were called active. No stated cut-off is given here; in the data, active means inhibition above about 10%; inactive means the rest. What follows is part of a selection rich in actives, with near analogues and random picks from the rest.

Target: Toxin B (Clostridioides difficile) (UniProt P18177)
Test: TcdB glycohydrolase inhibitors, primary screen, biochemical, single point, plate reader (AID 652162)
Conditions: TcdB glycohydrolase enzymatic assay, at 9.99 µM, hits give high values

Toxin B (Clostridioides difficile), sequence (P18177 whole entry, looked up): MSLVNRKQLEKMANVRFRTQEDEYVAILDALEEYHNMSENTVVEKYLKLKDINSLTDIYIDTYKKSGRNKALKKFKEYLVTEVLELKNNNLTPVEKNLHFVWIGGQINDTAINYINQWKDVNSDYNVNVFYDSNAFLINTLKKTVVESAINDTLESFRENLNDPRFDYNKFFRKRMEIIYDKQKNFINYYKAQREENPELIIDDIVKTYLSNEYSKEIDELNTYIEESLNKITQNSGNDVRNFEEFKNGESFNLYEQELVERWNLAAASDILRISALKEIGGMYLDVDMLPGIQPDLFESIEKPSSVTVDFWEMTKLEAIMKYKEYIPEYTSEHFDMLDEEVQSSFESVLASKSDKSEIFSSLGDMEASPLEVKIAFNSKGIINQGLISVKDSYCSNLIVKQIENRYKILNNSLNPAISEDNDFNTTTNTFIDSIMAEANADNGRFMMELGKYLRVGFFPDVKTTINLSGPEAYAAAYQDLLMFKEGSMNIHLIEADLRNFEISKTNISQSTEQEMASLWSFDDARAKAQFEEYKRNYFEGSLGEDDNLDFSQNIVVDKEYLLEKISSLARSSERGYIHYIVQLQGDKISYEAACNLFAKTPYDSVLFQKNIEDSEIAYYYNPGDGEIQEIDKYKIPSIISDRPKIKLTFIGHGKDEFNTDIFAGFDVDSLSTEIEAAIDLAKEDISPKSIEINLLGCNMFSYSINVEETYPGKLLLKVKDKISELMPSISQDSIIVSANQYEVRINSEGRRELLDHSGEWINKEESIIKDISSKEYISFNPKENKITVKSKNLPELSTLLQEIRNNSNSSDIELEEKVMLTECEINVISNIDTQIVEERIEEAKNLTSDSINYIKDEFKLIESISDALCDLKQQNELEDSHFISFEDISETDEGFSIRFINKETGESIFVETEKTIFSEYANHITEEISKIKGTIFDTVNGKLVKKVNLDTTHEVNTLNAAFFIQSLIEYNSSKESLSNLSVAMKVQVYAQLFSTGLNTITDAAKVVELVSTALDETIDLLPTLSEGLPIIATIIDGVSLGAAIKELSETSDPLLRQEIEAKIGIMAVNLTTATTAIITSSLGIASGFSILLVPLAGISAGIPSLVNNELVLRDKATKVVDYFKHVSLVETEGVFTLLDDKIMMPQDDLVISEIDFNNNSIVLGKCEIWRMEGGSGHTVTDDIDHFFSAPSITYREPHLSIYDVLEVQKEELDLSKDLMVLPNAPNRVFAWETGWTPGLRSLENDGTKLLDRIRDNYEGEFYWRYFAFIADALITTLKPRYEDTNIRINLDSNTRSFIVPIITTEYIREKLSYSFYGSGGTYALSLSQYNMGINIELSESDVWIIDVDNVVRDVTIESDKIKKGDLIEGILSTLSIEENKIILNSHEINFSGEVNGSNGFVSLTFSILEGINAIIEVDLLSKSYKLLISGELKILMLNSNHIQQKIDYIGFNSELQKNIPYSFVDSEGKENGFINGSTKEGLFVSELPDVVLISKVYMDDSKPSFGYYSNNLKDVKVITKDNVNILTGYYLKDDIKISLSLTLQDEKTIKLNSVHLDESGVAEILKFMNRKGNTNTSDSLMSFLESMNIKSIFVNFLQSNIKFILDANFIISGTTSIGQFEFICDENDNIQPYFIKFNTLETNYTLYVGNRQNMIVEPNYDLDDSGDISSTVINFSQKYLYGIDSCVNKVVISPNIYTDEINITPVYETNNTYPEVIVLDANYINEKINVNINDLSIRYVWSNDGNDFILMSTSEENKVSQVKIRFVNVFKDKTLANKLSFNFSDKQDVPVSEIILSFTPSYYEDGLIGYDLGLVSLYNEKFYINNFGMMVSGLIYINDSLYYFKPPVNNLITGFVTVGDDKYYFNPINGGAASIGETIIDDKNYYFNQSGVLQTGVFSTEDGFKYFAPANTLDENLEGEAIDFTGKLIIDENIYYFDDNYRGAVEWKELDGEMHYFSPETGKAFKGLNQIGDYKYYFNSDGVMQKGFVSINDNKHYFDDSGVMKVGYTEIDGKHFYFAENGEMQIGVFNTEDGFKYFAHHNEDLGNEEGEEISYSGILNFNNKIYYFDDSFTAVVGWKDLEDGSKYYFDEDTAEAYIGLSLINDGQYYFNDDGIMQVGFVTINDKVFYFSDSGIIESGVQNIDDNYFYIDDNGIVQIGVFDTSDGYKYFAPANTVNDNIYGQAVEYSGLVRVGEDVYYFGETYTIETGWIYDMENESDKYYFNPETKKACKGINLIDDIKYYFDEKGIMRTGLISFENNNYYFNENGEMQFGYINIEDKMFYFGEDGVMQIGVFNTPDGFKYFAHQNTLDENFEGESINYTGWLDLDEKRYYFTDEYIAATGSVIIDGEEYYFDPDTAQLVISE

Row | Structure (SMILES) | inhibition
1 | O=C(c1ccc(N2CCOCC2)c([N+](=O)[O-])c1)N1CCN(c2ccccc2F)CC1 | 10.3% (active)
2 | O=C(c1ccncc1)N1CC(=O)N2[C@H](CO)[C@H](c3ccc(-c4ccccc4F)cc3)[C@@H]2C1 | -0.127% (inactive)
3 | CCCNC(=O)C[C@H]1C[C@@H]2c3cc(NC(=O)NC4CCCC4)ccc3O[C@@H]2[C@@H](CO)O1 | -0.087% (inactive)
4 | O=C(Nc1cccc(Cl)c1)N[C@H]1CC[C@H](CCNC(=O)C2CCOCC2)O[C@H]1CO | 0.073% (inactive)
5 | C[C@@H]1CN([C@H](C)CO)C(=O)CCCn2cc(nn2)CO[C@@H]1CN(C)C(=O)Nc1ccc(-c2cccs2)cc1 | -8.3% (inactive)
6 | COCCN(C(=O)C(C)C)c1nnc(-c2ccc(C(C)(C)C)cc2)s1 | 10.1% (active)
7 | Cc1cc(C)nc(Nc2n[nH]c(-c3ccccc3N)n2)n1 | -0.68% (inactive)
8 | Oc1ccc(-c2[nH]ncc2-c2nc3ccccc3s2)c(O)c1 | -1.73% (inactive)
9 | O=C(Nc1cnccn1)c1cccnc1 | 1.15% (inactive)
10 | CCOC(=O)C1=CCC(c2ccc(F)cc2)N(S(=O)(=O)c2ccc(C)cc2)C1 (stereo not drawn) | 1.19% (inactive)
11 | COc1ccccc1CNC(=O)C[C@@H]1CC[C@H]2[C@@H](COc3ccc(NS(=O)(=O)c4ccc(C)cc4)cc3C(=O)N2C)O1 | 0.867% (inactive)
12 | C/C=C/c1ccc2c(c1)O[C@H](CN(C)Cc1cccc(F)c1)[C@H](C)CN([C@H](C)CO)S2(=O)=O | 0.906% (inactive)
13 | COCC(=O)Nc1ccc2c(c1)C(=O)N(C)[C@@H]1CC[C@@H](CC(=O)NCC(F)(F)F)O[C@H]1CO2 | 0.945% (inactive)
14 | O=C(NNC(=O)C1CCC1)c1ccccc1 | 1.5% (inactive)
15 | CNC[C@H]1Oc2ncc(-c3ccccc3C)cc2C(=O)N([C@@H](C)CO)C[C@@H]1C | 0.537% (inactive)
16 | CNC(=O)C[C@@H]1CC[C@@H]2[C@H](COC[C@H](O)CN2Cc2ccc(C(F)(F)F)cc2)O1 | -1.26% (inactive)
17 | COCCN(Cc1nc(-c2ccc(C(F)(F)F)cc2)no1)C(C)C | 1.49% (inactive)
18 | Cc1noc(C)c1S(=O)(=O)Nc1ccc2c(c1)C(=O)N([C@@H](C)CO)C[C@H](C)[C@@H](CN(C)C)OCCCC[C@@H](C)O2 | -1.17% (inactive)
19 | Cc1cccn2c(CN(C)C3CCCc4ccccc43)c(C(=O)N3CCOCC3)nc12 (stereo not drawn) | 11% (active)
20 | Cc1ccc(S(=O)(=O)N(C)C[C@@H]2OCCCC[C@@H](C)Oc3ccc(NC(=O)Nc4ccc(C(F)(F)F)cc4)cc3C(=O)N([C@@H](C)CO)C[C@@H]2C)cc1 | -1.2% (inactive)
21 | CO[C@@H]1CN(C)C(=O)c2cc(NC(=O)C3CC3)ccc2OC[C@H](C)N(C(=O)c2ccccc2F)C[C@H]1C | 0.856% (inactive)
22 | CO[C@@H]1CN(C)C(=O)c2cc(NC(C)=O)ccc2OC[C@H](C)N(Cc2ccccn2)C[C@H]1C | 0.576% (inactive)
23 | O=C(CC(=O)c1cccnc1)c1ccccc1 | 0.622% (inactive)

Row | Structure (SMILES) | inhibition
24 | COc1cccc2cc(C(=O)NCc3ccc(C)cc3)c(=N)oc12 | 0.357% (inactive)
25 | C[C@@H]1CN([C@@H](C)CO)C(=O)c2cc(C#CCN(C)C)cnc2O[C@H]1CN(C)S(=O)(=O)c1cn(C)cn1 | 1.29% (inactive)
26 | C[C@H](CO)N1C[C@H](C)[C@H](CN(C)Cc2ccc3c(c2)OCO3)Oc2c(NC(=O)NC3CCCCC3)cccc2C1=O | -1.25% (inactive)
27 | Cc1noc(C)c1NC(=O)N(C)C[C@@H]1OCCCC[C@H](C)Oc2ccc(NC(=O)NC3CCCCC3)cc2C(=O)N([C@H](C)CO)C[C@@H]1C | 0.987% (inactive)
28 | C[C@@H]1CCCCO[C@H](CN(C)C(=O)Nc2cccc3ccccc23)[C@H](C)CN([C@@H](C)CO)C(=O)c2cc(NC(=O)CCCN(C)C)ccc2O1 | -0.333% (inactive)
29 | O=C(C[C@@H]1C[C@@H]2c3cc(NC(=O)Nc4ccc(F)cc4)ccc3O[C@@H]2[C@H](CO)O1)NCC(F)(F)F | 0.33% (inactive)
30 | O=C(C[C@H]1CC[C@H]2[C@@H](COC[C@H](O)CN2C(=O)c2ccccc2F)O1)NCc1ccccc1 | 0.135% (inactive)
31 | O=C(NC1CCN(C(=S)Nc2ccc(Cl)cc2)CC1)C1CCCCC1 | -0.645% (inactive)
32 | C[C@@H]1CCCCO[C@@H](CN(C)C(=O)NC2CCCCC2)[C@H](C)CN([C@H](C)CO)C(=O)c2cc(NS(=O)(=O)c3ccc(Cl)cc3)ccc2O1 | -0.076% (inactive)
33 | COc1cc(/C=C2\C(=N)N3N=C(CC(=O)N4CCOCC4)SC3=NC2=O)cc(OC)c1OC | 0.211% (inactive)
34 | COc1ccc(NC(=O)N(C)C[C@H]2Oc3c(NC(=O)C4CC4)cccc3C(=O)N([C@@H](C)CO)C[C@@H]2C)cc1 | -0.546% (inactive)
35 | COc1cccc(OC)c1C(=O)NC(=S)NCc1ccco1 | 1.13% (inactive)
36 | COC(=O)Cc1nnn2c1[C@H](C)[C@@H](OC)c1cc(Br)ccc1-2 | 0.213% (inactive)
37 | CO[C@H]1CN(C)C(=O)c2cc(NS(=O)(=O)CC(F)(F)F)ccc2OC[C@H](C)N(C(=O)c2ccc3c(c2)OCO3)C[C@H]1C | 0.021% (inactive)
38 | C[C@H](CO)N1C[C@H](C)[C@H](CN(C)S(=O)(=O)c2cccc(F)c2)Oc2ncc(/C=C/c3ccccc3)cc2C1=O | 0.994% (inactive)
39 | CNC[C@H]1Oc2cc(-c3ccc(C(=O)N(C)C)cc3)ccc2S(=O)(=O)N([C@@H](C)CO)C[C@@H]1C | -0.097% (inactive)
40 | O=C(OCC(=O)N1CCOCC1)c1ccc(N2CCOCC2)c([N+](=O)[O-])c1 | 0.627% (inactive)
41 | CN(C)c1ccc(C(=S)N2CCN(C(=S)Nc3ccc(Cl)cc3)CC2)cc1 | 17.4% (active)
42 | C[C@@H]1CN([C@H](C)CO)C(=O)c2cc(-c3ccc(C(=O)N(C)C)cc3)cnc2O[C@H]1CN(C)C(=O)C1CC1 | 1.01% (inactive)
43 | Cc1nnc(Sc2nc3c(c(=O)[nH]c(=O)n3C)n2Cc2ccccc2)s1 | -0.878% (inactive)
44 | COc1ccc(Cl)cc1-n1c(=S)sc2c(=O)n(-c3ccc(F)cc3)c(SCC(=O)O)nc21 | 20.5% (active)
45 | COC(=O)C1=C[C@@H](C(=O)OC)[C@@H]2C3=C(C(=O)[C@]2(C)NC(=O)c2ccccc2)[C@H](C)n2c(=O)n(C)c(=O)n2[C@@H]3C1 | 11.2% (active)
46 | CC1CCN(C(=O)/C(=C\c2ccccc2)NC(=O)c2ccccc2)CC1 | 0.574% (inactive)

Row | Structure (SMILES) | inhibition
47 | CNC[C@H]1OCCCC[C@H](C)Oc2ccc(NS(=O)(=O)c3ccc(Cl)cc3)cc2C(=O)N([C@@H](C)CO)C[C@@H]1C | 0.862% (inactive)
48 | C[C@@H]1CCCCO[C@@H](CN(C)C(=O)NC2CCCCC2)[C@H](C)CN([C@H](C)CO)C(=O)c2cc(NC(=O)Nc3cccc4ccccc34)ccc2O1 | -0.319% (inactive)
49 | COc1ccc(S(=O)(=O)Nc2ccc3c(c2)C(=O)N([C@@H](C)CO)C[C@@H](C)[C@H](CN(C)S(=O)(=O)c2cccs2)O3)cc1 | 0.284% (inactive)
50 | CCc1ccc(N2CC(O)=C(c3nc4ccccc4c(=O)[nH]3)C2=N)cc1 | 2.4% (inactive)
51 | O=C(c1cnccn1)N1CC(=O)N2[C@H](C1)[C@H](c1ccc(/C=C/c3ccccc3)cc1)[C@@H]2CO | 0.636% (inactive)
52 | COc1cccc2cc(/C(C)=N/NC(=O)c3ccco3)oc12 | 14% (active)
53 | CC(C)NC(=O)N1[C@H](CO)[C@H](c2ccccc2)C12CN(C(=O)Cc1ccccc1)C2 | -9.73% (inactive)
54 | COc1cccc(NC(=O)N[C@@H]2C=C[C@H](CC(=O)NCc3ccccn3)O[C@H]2CO)c1 | -0.684% (inactive)
55 | C[C@H]1CN([C@@H](C)CO)C(=O)c2cc(NS(=O)(=O)c3ccccc3)ccc2O[C@@H]1CN(C)C(=O)NC1CCCCC1 | 3.22% (inactive)
56 | Cc1ccc(C)c(OCC(=O)NNC(=O)C2CCC2)c1 | 1.49% (inactive)
57 | C[C@H]1CN([C@@H](C)CO)C(=O)c2cc(NS(=O)(=O)c3ccc(F)cc3)ccc2O[C@H]1CN(C)CC1CC1 | -1.14% (inactive)
58 | Cc1cc(C(=O)Nc2ccc3c(c2)C(=O)N(C)[C@H]2CC[C@H](CC(=O)NCC(F)(F)F)O[C@@H]2CO3)no1 | -0.366% (inactive)
59 | O=C(c1ccc(N2CCOCC2)c([N+](=O)[O-])c1)N1CCN(S(=O)(=O)c2cccs2)CC1 | 3.29% (inactive)
60 | CO[C@H]1O[C@H](CO)[C@@H](OC(=O)Nc2ccc(C(F)(F)F)cc2)[C@H](OC(=O)Nc2ccc3c(c2)OCO3)[C@H]1OC(=O)Nc1ccc2c(c1)OCO2 | 0.426% (inactive)
61 | COc1ccc(S(=O)(=O)Nc2ccc3c(c2)C(=O)N([C@H](C)CO)C[C@@H](C)[C@H](CN(C)C(=O)c2ccncc2)OCCCC[C@@H](C)O3)cc1 | 1.52% (inactive)
62 | COc1ccc(S(=O)(=O)N(C)C[C@@H]2Oc3ccc(NC(=O)C4CC4)cc3CC(=O)N([C@@H](C)CO)C[C@@H]2C)cc1 | 0.342% (inactive)
63 | C[C@H]1CN([C@@H](C)CO)C(=O)Cc2cc(N(C)C)ccc2O[C@@H]1CN(C)S(=O)(=O)c1ccc(F)cc1 | -6.02% (inactive)
64 | C[C@@H]1CN([C@@H](C)CO)S(=O)(=O)c2ccc(/C=C/c3ccccc3)cc2O[C@H]1CN(C)C(=O)Nc1cc(F)ccc1F | -0.621% (inactive)
65 | COc1ccccc1-n1c(SCC(=O)O)nc2sc3c(c2c1=O)CCC3 | -0.511% (inactive)
66 | COc1ccc(-c2ccc(OC(=O)NC3CCS(=O)(=O)C3)cc2)cc1 (stereo not drawn) | 10.6% (active)
67 | CC(C)NC(=O)Nc1ccc2c(c1)C(=O)N([C@@H](C)CO)C[C@H](C)[C@@H](CN(C)C)O2 | 0.811% (inactive)
68 | CC(=O)C1=CCC(c2ccccc2)N(S(=O)(=O)c2ccc(C)cc2)C1 (stereo not drawn) | 13.2% (active)
